# In the supplement of paper PMC11417369:
# The full ranking holds about 25,000 sequences; the median of “ln(normalized median fluorescence intensity)” is about 7.1, and the highest 2% start at about 10. The sample holds the highest values, similar sequences and a random draw of the others, so the mix is not that of the screen.
# Test system: PfSIP2 AP2 domain 1 (GST-tagged)
# Assay: gcPBM binding intensity (ln(normalized median fluorescence intensity)); higher = stronger DNA binding
# Procedure, shortened: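 An Agilent 4 × 180k array of primer-extended double-stranded 36-bp intergenic genomic probes, with negative controls, was incubated for 1 h with GST-tagged P. falciparum DNA-binding domains expressed in E. coli. Alexa488 anti-GST antibody detected bound protein, scanned at 488 nm. Binding intensity is the highest Masliner-normalised natural-log median intensity across replicate spots of either probe orientation.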
row,Sequence,gcPBM binding intensity (ln)
1,TACACAAATATATATATATATATATATATATATATA [XGTACX_negctrl_site305],9.89
2,GAAAGGAAAAGTTGAACACACAAAGTAAACTATAAG [CACACA_site3535],6.7
3,TATATATTATAAAATTGTACATATATTAAATTTTTT [XGTACX_site5852],6.93
4,GTGTGCAAAAATTGTTGTACATTATATATAAAAAAA [XGTACX_site3246],7.79
5,CTAATCGTGCACAACTGTACATTTGTCAAGGGCAAT [XGTACX_site8662],10.4
6,ATATATCATGCCAAGGGTACAAATGTGTAGTTGAAA [XGTACX_site2820],7.16
7,AAAAAGAATAAATAAATAAATAAATATATATATATA [GTGCAC_negctrl_site584],9.47
8,ATAAAAATTGATTATACACACGCGCCCAGACAACAA [CACACA_site5870],7.24
9,TTTGTATAGTTGTAGGTGCATATCATTTTTAAATGT [GTGCAC_site9708],10.4
10,CATTTTGTTTTAAAGTGTACATTATGTAATATAAAA [XGTACX_site647],7.15
11,CTATAAATATTTTATTGTACACACTTTTTATGAATG [XGTACX_site6711],7.22
12,ATAATGAAGACTTTTTTACACACTTCATATATTATA [CACACA_site8630],6.96
13,ATTTATTTATCTAGCTATTCACCATTTTCTTTTGTT [CACACA_negctrl_site1259],6.61
14,TTTTTTTCAATATTTGCACACGATTAAAATATTTAA [CACACA_site5266],7.28
15,TTCTATTTGTAAAATTGTACAAAATAAATAACAAAA [XGTACX_site1007],7.04
16,CATACATATACTTTGTGTACATATATATATTATATA [XGTACX_site97],7.51
17,ATAATAAATACACTAGTGCAAAATAATATATGTACT [GTGCAC_site9707],8.13
18,TGTGCGGAAATAAGTGCACACATAGATATATGTATT [CACACA_site9227],10.8
19,TTTTTTTTCAATGGTTGTACAAAGTAAAACAACAAA [XGTACX_site1582],7.2
20,ATTTTTTTTTTTTTTTGTACGAATAATATGTATGAA [XGTACX_site5318],7.12
21,ATACACACAGCCTAAACATGCATATAGAAAAAAGAA [TGCATGCA_site1028],7.4
22,TAATATATTATAAACACATGCACATTAATAATAACT [TGCATGCA_site708],9.16
23,TGTAGTCTGGAGAAAAGTACACAGTATCTGGTAGCT [XGTACX_site2012],6.95

row,Sequence,gcPBM binding intensity (ln)
1,ATATAATAAATGTAGGTGCATAAAAATATTTTGTTA [GTGCAC_site9780],10
2,AAATACATATTTAGAAGTACATTTATACATTTAATA [XGTACX_site8871],7.04
3,AATTTATTTTTAAAAAGTACATACTTAAGAAAACGA [XGTACX_site3660],7.59
4,GAAATAAAAAGAAATGCATGTAATTTTTTTTTTTTT [TGCATGCA_site928],6.71
5,TCTGTATATTTCGCGCGTACGAACAAATTGATAATT [XGTACX_site7965],7.11
6,TAATATAATCTGAGTGCACACAAATAAATAAACATA [CACACA_site8032],10.3
7,ATATATATATATTTATGTACATATATTTTTTTTTTT [XGTACX_site8558],8.71
8,CATAATATATATTGAGCATGCTACTATTGTTAGAAA [TGCATGCA_site740],6.93
9,TTATATTAATTTTGTTGTACTATTTGTGCATTAAAT [XGTACX_site4790],7.42
10,TTTATATTTTTTTTTGCACACTTTAAAAAAATATAT [CACACA_site1146],7.4
11,TTTTTTTTTAATAAAATTATAATAAATATGAAATTA [XGTACX_negctrl_site369],6.67
12,TATATATTATGACCACCACACACCTATACACATAAC [CACACA_site8773],7.3
13,GGAAAAAGAAATTAATGTACATGTGGATGTATGAGG [XGTACX_site5468],7.25
14,TTTTATTTAGGAGGTGCATGTAATACGGAACATAAT [TGCATGCA_site827],11.2
15,ATATTAAACAAACACACACACATATATATATATATA [CACACA_site3383],9.67
16,AAAATAAAAAGAAAAAGAAAAAAGGGGGGGTAGGGG [CACACA_negctrl_site1048],7.86
17,ATGAAATATTTATTTGTGCACTTAATTTGTTGGAAA,10.4
18,ATCGGTAATATTAACACACACATTTATATATATTTA [CACACA_site1084],7.2
19,AAGGATTACAAAAAAAGTACAAATGGATTTTTTCCC [XGTACX_site8905],6.84
20,CGAACTGCACTTTTTAGTACTTAATAATTATTTTTT [XGTACX_site2446],8.47
21,ATTTCATATGGTCAACGTACTCATGCATCCCTCCTT [XGTACX_site437],6.86
22,TTTTTTAAATATTAAAAATGGGATCTTATAACATAT [GTGCAC_negctrl_site666],6.91
